# Measurements from PubChem BioAssay (NCATS).
# Where “and” joins values, the source holds several entries; their conditions need not be identical. Equal entries are not always repeated. Results filed as inconclusive are left out. The list shows a part of the results. Calls of active or inactive are those of the source. Unless noted, calls come from the whole dose curve; as a rule, active = well fitted curve in the direction sought with a large enough effect; inconclusive = small, poorly fitted or top-dose-only effect, or another doubt; inactive = no such curve, though single readings can be large; an effect the other way counts as inactive or inconclusive. Starred links: 1 amine or outer side, 2 acyl side, 3 side chain; linkers in the order of their positions; H or OH if unused. Positions of bridges follow the written chain, without caps; N, C: chain ends. Non-standard residues stand in square brackets, D forms with d. Residues, ends and D or L forms follow the SMILES beside them. *: point of attachment. X4 = NC1=N[C@@H](O)C[C@H]([C@H](N[*:1])C(=O)[*:2])N1; ΔAla(3-NHCONH2) = NC(=O)NC=C(N)C(=O)O; β3hOrn = NCCC[C@H](N)CC(=O)*; Dap = NC[C@H](N)C(=O)O
# Experiments:
# [1] = qHTS Assay for Identification of Small Molecule Antagonists for Thrombopoietin (TPO) Signaling Pathway (AID 918); settings: TPO-dependent cell signaling reporter, antagonist mode; note: potency is the fitted concentration of half-maximal effect; nearly all actives have a fitted effect of over 60% in size
# Summary of the method: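 Luminescence read-out: GPIIb-promoter luciferase in Ba/F3 cells carrying human TPO receptor. Compounds added with 26 pM TPO (EC50), 24 hrs, 37 C, 5% CO2; cells deprived of IL-3 overnight beforehand. Inhibition of signal scored.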
# [2] = target: Tyrosyl-DNA phosphodiesterase 1 (Homo sapiens) (UniProt Q9NUW8); assay: Confirmation Assay for Inhibitors of Tyrosyl-DNA Phosphodiesterase (TDP1) (AID 489007); settings: recombinant human TDP1 enzymatic activity, dose-response; note: potency is the fitted concentration of half-maximal effect; nearly all actives have a fitted effect of over 40% in size
# Summary of the method: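 AlphaScreen read-out: streptavidin donor and anti-FITC acceptor beads (10 ug/ml) bind intact substrate, so Tdp1 removal of tyrosine-FITC lowers signal. Enzyme 1 nM, substrate 15 nM, 5 min reaction at room temperature after 15 min compound preincubation.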
# [3] = target: Pyruvate kinase (Leishmania mexicana) (UniProt Q27686); assay: qHTS Validation Assay for Activators of Leishmania Mexicana Pyruvate Kinase (AID 959); settings: purified L. mexicana pyruvate kinase, enzyme activity
# Summary of the method: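 Eight-point qHTS titrations in triplicate, data normalized to DMSO neutral control. Reaction: 0.2 nM LmPYK E451W mutant, 0.5 mM PEP, 0.1 mM ADP, 7 mM MgCl2, pH 7.2, one hour at room temperature; luminescent ATP detection.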
# [4] = qHTS profiling of the MIPE4 collection as inhibitors of Plasmodium falciparum (3D7) proliferation (AID 743344; call rule not given here;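 note: scaled between DMSO vehicle wells and 0.29 µM artemisinin as full inhibition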); settings: P. falciparum 3D7 in erythrocytes, SYBR Green DNA fluorescence, 72 h; at 5.51 µM (top of the series) unless noted
# Summary of the method: (§1)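 Parasite DNA was quantified by SYBR Green I fluorescence (ex 485, em 535 nm) after overnight lysis in saponin/Triton buffer at room temperature. Cultures at 0.3% parasitemia and 2.5% hematocrit were first exposed to compound for 72 h at 37 C; signals were normalised to artemisinin (0.29 uM) and vehicle wells.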
# [5] = qHTS profiling of the MIPE4 collection as inhibitors of Plasmodium falciparum (DD2) proliferation (AID 743345; call rule not given here); settings: P. falciparum Dd2 in erythrocytes, SYBR Green DNA, 72 h; at 5.51 µM (top of the series) unless noted
# Summary of the method: as §1
# [6] = qHTS profiling of the MIPE4 collection as inhibitors of Plasmodium falciparum (DD2) proliferation (Rep 2) (AID 743346; call rule not given here); settings: P. falciparum Dd2 in erythrocytes, SYBR Green DNA, 72 h; at 5.51 µM (top of the series) unless noted
# Summary of the method: as §1
# [7] = qHTS profiling of the MIPE4 collection as inhibitors of Plasmodium falciparum (HB3) proliferation (AID 743347; call rule not given here;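 note: plate controls were DMSO vehicle wells for no effect and artemisinin wells for full effect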); settings: P. falciparum HB3 in erythrocytes, SYBR Green DNA, 72 h; at 5.51 µM (top of the series) unless noted
# Summary of the method: as §1
# [8] = Cell Viability - BJ (AID 421; calls by dose curve;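 note: potency is the fitted concentration of half-maximal effect; cells exposed to compound for 40 hours at 37 °C before readout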); settings: BJ fibroblast viability, qHTS
# Summary of the method: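 Quantitative HTS: ATP depletion in BJ cells after 40 hr compound exposure in complete culture medium, detected with CellTiter-Glo; AC50 from standard Hill fits.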
# [9] = Cell Viability - Hek293 (AID 427;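 active = compounds whose dose-response curve shows a full or clear partial loss of cell viability, called from curve shape rather than a numeric limit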;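 note: potency is the fitted concentration of half-maximal effect; cells exposed to compound for 40 hours at 37 °C before reading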); settings: qHTS
# Summary of the method: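 AC50 values derive from Hill-modelled concentration-response of ATP-based luminescence, normalized between DMSO-only and 100 uM tamoxifen controls. Cells were exposed in complete culture medium for 40 hr at 37 °C before detection.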
# [10] = Cell Viability - HepG2 (AID 433; calls by dose curve;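 note: potency is the fitted concentration of half-maximal effect; potency for ATP loss meaning cytotoxicity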); settings: qHTS
# Summary of the method: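 Cytotoxicity is scored as loss of intracellular ATP in HepG2 cells exposed to compounds for 40 h. Concentration-response curves, normalized to DMSO and 100 uM tamoxifen, give AC50 values.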
# [11] = Cell Viability - MRC5 (AID 434; calls by dose curve;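 note: potency is the fitted concentration of half-maximal effect; cells exposed to compound for 40 hours at 37 °C; potency reflects cytotoxicity seen as loss of intracellular ATP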); settings: MRC5 lung fibroblast viability, qHTS
# Summary of the method: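 Decrease in intracellular ATP, quantified by luciferase light output, reflects compound toxicity toward MRC5 cells exposed for 40 hr in complete culture medium. Concentration-response curves, scaled between DMSO and 100 uM tamoxifen, gave AC50 values.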
# [12] = Cell Viability - SK-N-SH (AID 435; calls by dose curve;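 note: potency is the fitted concentration of half-maximal effect; compound exposure lasted 40 h at 37 °C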); settings: SK-N-SH neuroblastoma cell viability qHTS
# Summary of the method: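 Cells seeded at 1500 per well and incubated 5 hr at 37 °C. Compound added, then 40 hr at 37 °C. CellTiter-Glo added, 20 min at room temperature, luminescence read.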
# [13] = Cell Viability - N2a (AID 540); settings: N2a mouse neuroblastoma cell viability; series mostly up to 92.2 µM;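 note: cells exposed to compound for 40 h at 37 °C; plate controls were DMSO alone for no effect and tamoxifen control for full effect; nearly all actives have a fitted effect of over 45% in size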
# Summary of the method: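 N2a mouse neuroblastoma, 1500 cells/well, 5 hr settle; compound 40 hr, 37 °C; CellTiter-Glo 20 min RT; luminescence; Hill-fit AC50.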
# [14] = Cell Viability - NIH 3T3 (AID 541); settings: NIH 3T3 cell viability, qHTS; series mostly up to 92.2 µM;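 note: plate controls were DMSO alone for no effect and tamoxifen positive control for full effect; nearly all actives have a fitted effect of over 25% in size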
# Summary of the method: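 qHTS format; 40 hr compound exposure, 37 °C; CellTiter-Glo luminescence (cellular ATP) read-out after 20 min at RT. Decrease in ATP = cytotoxicity; AC50 from standard Hill fit.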
# [15] = Cell Viability - SH-SY5Y (AID 544); settings: SH-SY5Y neuroblastoma cell viability; series mostly up to 92.2 µM;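 note: 0% = DMSO alone and -100% = 100 µM tamoxifen; nearly all actives have a fitted effect of over 55% in size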
# Summary of the method: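 SH-SY5Y, 1500 cells/well, 5 hr pre-incubation 37 °C; cpd 40 hr 37 °C; CellTiter-Glo 20 min RT; luminescence (ATP) read. qHTS concentration-response, Hill fit → AC50. Tamoxifen, doxorubicin as positive controls.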
# [16] = target: Vitamin D3 receptor (Homo sapiens) (UniProt P11473); assay: qHTS for Inhibitors of the vitamin D receptor (VDR): Hit Validation in Primary Screen (AID 602199); settings: VDR-coactivator inhibition assay, qHTS confirmation; note: potency is the fitted concentration of half-maximal effect
# Summary of the method: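 Fluorescence polarization assay of VDR binding to Alexa 647-labelled SRC2-3 coactivator peptide: 800nM VDR with 5uM LG19078 agonist, compounds, 2 h at room temperature, read Ex 620 nm/Em 688 nm.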
# [17] = target: Vitamin D3 receptor (Homo sapiens) (UniProt P11473); assay: qHTS for Inhibitors of the vitamin D receptor (VDR): Hit Validation using a Fluorescein Assay (AID 602200); settings: VDR-coactivator binding, fluorescein fluorescence polarization; note: potency is the fitted concentration of half-maximal effect
# Summary of the method: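 Fluorescence polarization (Ex 495 nm/Em 520 nm) read after 2 h at room temperature, reporting disruption of binding between 1.5 uM VDR-LBD, liganded by 5 uM LG19078, and 5 nM fluorescein-labelled SRC2-3 coactivator peptide (final concentrations).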
# [18] = target: Vitamin D3 receptor (Homo sapiens) (UniProt P11473); assay: qHTS for Inhibitors of the vitamin D receptor (VDR): Hit Validation using a Beta-Lactamase Assay (AID 602202); settings: VDR beta-lactamase reporter cells, FRET ratio, cells co-treated with VDR agonist LG190178; series mostly up to 46.1 µM; note: potency is the fitted concentration of half-maximal effect
# Summary of the method: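 Stably transfected HEK293 cells express a VDR–GAL4 DNA-binding-domain fusion driving a UAS beta-lactamase reporter, stimulated by agonist LG190178. Compounds were added 4 h after plating and incubated 18 h. A FRET beta-lactam substrate was then added for 2 h and cleaved substrate emission read at 447 nm.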
# [19] = target: Cytochrome P450 2D6 (Homo sapiens) (UniProt P10635); assay: Cytochrome P450 family 2 subfamily D member 6 (CYP2D6) small molecule antagonists: luciferase biochemical (cell-free) qHTS assay (AID 1645840; active = well fitted curve in the direction sought with a large enough effect in the repeat runs; an effect the other way counts as inactive or inconclusive; note: nearly all actives have a fitted effect of over 55% in size; note: potency is the fitted concentration of half-maximal effect); settings: P450-Glo CYP2D6 enzyme, luciferin luminescence, 1 h; series mostly up to 57.4 µM
# Summary of the method: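 P450-Glo CYP2D6 system: proluciferin substrate converted by enzyme to luciferin, read by luminescence proportional to activity. Enzyme-substrate mix with compound 10 min at room temperature, then NADPH regeneration 1 h before detection reagent.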
# [20] = target: Cytochrome P450 2C9 (Homo sapiens) (UniProt P11712); assay: Cytochrome P450 family 2 subfamily C member 9 (CYP2C9) small molecule antagonists: luciferase biochemical (cell-free) qHTS assay (AID 1645842; active = well fitted curve in the direction sought with a large enough effect in the repeat runs; an effect the other way counts as inactive or inconclusive; note: potency is the fitted concentration of half-maximal effect; nearly all actives have a fitted effect of over 55% in size); settings: P450-Glo CYP2C9 enzyme assay, luciferin luminescence; series mostly up to 57.4 µM
# Summary of the method: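 P450-Glo CYP2C9 system: proluciferin substrate with enzyme in mix containing 0.4% BSA, 10 min at room temperature, then NADPH regeneration solution added and incubated 1 h at 37C. Detection reagent stopped reaction; luminescence read after 20 min as RLU.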
# Sequence of Cytochrome P450 2C9 (Homo sapiens) (P11712 whole entry, looked up): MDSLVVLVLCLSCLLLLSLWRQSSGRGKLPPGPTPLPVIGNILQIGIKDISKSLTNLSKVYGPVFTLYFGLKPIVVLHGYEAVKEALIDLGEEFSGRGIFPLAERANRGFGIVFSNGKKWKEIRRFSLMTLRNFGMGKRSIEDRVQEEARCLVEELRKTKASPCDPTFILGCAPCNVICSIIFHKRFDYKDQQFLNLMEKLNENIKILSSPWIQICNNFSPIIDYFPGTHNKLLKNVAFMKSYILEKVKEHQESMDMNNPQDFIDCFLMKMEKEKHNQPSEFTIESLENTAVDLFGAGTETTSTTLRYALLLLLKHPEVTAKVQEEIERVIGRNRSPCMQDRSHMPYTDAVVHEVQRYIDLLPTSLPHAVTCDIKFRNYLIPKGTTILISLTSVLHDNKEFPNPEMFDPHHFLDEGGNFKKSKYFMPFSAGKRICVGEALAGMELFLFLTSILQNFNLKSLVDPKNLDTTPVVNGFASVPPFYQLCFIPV
# Sequence of Vitamin D3 receptor (Homo sapiens) (P11473 whole entry, looked up, the tested form may be a part): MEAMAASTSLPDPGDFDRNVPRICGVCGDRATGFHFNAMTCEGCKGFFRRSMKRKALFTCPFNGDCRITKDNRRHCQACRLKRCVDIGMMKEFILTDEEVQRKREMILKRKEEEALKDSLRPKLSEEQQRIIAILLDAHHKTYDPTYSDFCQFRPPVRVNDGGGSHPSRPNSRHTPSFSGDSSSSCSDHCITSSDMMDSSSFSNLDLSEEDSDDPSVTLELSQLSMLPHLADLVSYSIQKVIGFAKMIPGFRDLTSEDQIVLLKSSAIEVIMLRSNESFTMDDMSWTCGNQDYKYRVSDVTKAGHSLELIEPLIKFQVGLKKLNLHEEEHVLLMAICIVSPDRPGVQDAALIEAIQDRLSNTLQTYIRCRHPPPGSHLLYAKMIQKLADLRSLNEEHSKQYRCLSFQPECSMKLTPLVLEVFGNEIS
# Sequence of Tyrosyl-DNA phosphodiesterase 1 (Homo sapiens) (Q9NUW8 whole entry, looked up): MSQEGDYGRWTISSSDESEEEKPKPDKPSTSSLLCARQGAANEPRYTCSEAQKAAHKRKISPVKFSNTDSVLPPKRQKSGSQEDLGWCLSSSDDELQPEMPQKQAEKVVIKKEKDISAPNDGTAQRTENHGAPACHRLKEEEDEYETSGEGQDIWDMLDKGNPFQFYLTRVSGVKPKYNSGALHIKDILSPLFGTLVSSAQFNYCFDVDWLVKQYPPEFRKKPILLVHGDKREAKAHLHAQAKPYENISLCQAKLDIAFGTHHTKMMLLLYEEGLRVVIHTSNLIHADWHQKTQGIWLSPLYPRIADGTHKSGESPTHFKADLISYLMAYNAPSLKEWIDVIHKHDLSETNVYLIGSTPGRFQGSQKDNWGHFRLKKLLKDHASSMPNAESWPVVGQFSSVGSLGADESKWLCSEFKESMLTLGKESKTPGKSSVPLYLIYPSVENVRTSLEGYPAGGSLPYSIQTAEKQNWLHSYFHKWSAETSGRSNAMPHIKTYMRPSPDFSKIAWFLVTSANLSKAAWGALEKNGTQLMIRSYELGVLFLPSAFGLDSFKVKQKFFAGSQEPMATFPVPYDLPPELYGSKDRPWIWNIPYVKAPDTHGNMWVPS
# Sequence of Cytochrome P450 2D6 (Homo sapiens) (P10635 whole entry, looked up): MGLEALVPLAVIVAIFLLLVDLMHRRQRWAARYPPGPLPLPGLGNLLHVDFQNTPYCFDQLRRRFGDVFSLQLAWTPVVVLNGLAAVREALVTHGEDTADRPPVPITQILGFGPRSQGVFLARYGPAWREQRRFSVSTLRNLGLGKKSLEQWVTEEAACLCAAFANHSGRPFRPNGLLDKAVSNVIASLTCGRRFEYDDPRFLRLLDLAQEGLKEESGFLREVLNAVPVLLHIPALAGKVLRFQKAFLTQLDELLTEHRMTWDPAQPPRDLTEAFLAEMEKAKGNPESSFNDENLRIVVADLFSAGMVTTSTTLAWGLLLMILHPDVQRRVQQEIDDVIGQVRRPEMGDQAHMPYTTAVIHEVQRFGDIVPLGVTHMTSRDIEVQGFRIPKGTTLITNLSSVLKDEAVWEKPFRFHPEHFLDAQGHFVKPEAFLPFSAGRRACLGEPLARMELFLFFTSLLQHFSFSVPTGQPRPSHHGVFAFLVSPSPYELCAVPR
# Sequence of Pyruvate kinase (Leishmania mexicana) (Q27686 2-499 E452W): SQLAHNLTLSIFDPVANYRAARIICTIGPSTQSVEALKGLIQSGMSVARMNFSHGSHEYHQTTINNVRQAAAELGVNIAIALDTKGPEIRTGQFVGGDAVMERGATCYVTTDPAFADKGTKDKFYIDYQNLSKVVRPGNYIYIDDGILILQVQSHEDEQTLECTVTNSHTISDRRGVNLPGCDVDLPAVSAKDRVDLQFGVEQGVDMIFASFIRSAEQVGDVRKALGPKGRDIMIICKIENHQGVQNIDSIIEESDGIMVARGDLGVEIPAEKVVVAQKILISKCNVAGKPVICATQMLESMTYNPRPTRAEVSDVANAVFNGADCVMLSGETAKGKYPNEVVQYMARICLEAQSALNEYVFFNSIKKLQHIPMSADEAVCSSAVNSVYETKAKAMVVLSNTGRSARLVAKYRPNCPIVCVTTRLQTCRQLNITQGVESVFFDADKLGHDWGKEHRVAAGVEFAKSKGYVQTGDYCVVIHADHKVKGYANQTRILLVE
smiles,measurement,setting,value
CCN(CC)CCC[C@H](C)Nc1c2ccc(Cl)cc2nc2ccc(OC)cc12,Potency,[1],10 µM (active)
CN(C)C(=O)c1ccc(-c2cncnc2NCc2cccs2)cc1,Potency,[2],1.78 µM (active)
CC(=O)OCC1=C(C(=O)O)N2C(=O)[C@@H](NC(=O)Cc3cccs3)[C@@H]2SC1,Potency,[3],25.1 µM (active)
CC1CC2C3CCC4=CC(=O)C=C[C@@]4(C)[C@]3(F)C(O)C[C@]2(C)[C@]1(O)C(=O)CO (stereo not given in full),"parasite growth, % of DMSO control",[4],31.9% [at 28.5 µM]
same,"parasite growth remaining, % of DMSO control (lower = more inhibition)",[5],90.9% [at 28.5 µM]
same,"parasite growth, % of control (lower = inhibition)",[6],44.9% [at 28.5 µM]
same,"growth, % of control",[7],11.4% [at 28.5 µM]
CO/N=C(/C(=O)NC1C(=O)N2C(C(=O)O)=C(CSc3nc(=O)c(O)nn3C)CSC12)c1csc(N)n1 (stereo not given),Potency,[2],1.78 µM (active) and 12.6 µM (active)
CN(C)[C@H]1C(=O)C(C(=O)NCN2CCCC2)=C(O)[C@]2(O)C(=O)C3=C(O)c4c(O)cccc4[C@@](C)(O)[C@H]3C[C@@H]12,Potency,[2],8.91 µM (active)
CN(C)CCOC(c1ccccc1)c1ccccc1 (tested in a mixture with another compound),Potency,[8],> 92 µM (inactive)
same,Potency,[9],> 92 µM (inactive)
same,Potency,[10],> 92 µM (inactive)
same,Potency,[11],> 92 µM (inactive)
same,Potency,[12],> 92 µM (inactive)
same,outcome,[13],inactive
same,outcome,[14],inactive
same,outcome,[15],inactive
CCOc1ccc(NC(=O)c2c(NC(=O)Cc3ccccc3)sc3c2CCC(C)C3)cc1 (stereo not given),Potency,[16],5.62 µM (active)
same,Potency,[17],8.91 µM (active)
same,Potency,[18],inactive
CCCCOc1ccc(CN2C(=O)C(=O)c3cc(Br)cc(C)c32)cc1OC,Potency,[16],10 µM (active)
same,Potency,[17],8.91 µM (active)
same,Potency,[18],inactive
CCOC(=O)c1ccc(NC(=O)CSc2nc3c([nH]c4ccccc43)c(=O)n2C)cc1,Potency,[19],inactive
same,Potency,[20],3.01 µM (active)
NCCC[C@H](N)CC(=O)N[C@H]1CNC(=O)[C@H]([C@H]2C[C@H](O)N=C(N)N2)NC(=O)C(=CNC(N)=O)NC(=O)[C@H](CO)NC(=O)[C@H](CO)NC1=O (β3hOrn-[Dap]SS[ΔAla(3-NHCONH2)][X4]; lactam 1-C),"parasite growth, % of DMSO control",[4],66.2%
same,"parasite growth remaining, % of DMSO control (lower = more inhibition)",[5],79.9%
same,"parasite growth, % of control (lower = inhibition)",[6],92.5%
same,"growth, % of control",[7],71.8%
COc1ccccc1-c1cc(C(F)(F)F)nc(S(=O)(=O)CCCC(=O)Nc2ccc(F)cc2F)n1,Potency,[16],4.47 µM (active)
same,Potency,[17],8.91 µM (active)
same,Potency,[18],18.4 µM (active)
Cc1ccc(Cn2c(C)c3cnn(CC(=O)NCc4ccccc4)c(=O)c3c2C)cc1,Potency,[19],9.52 µM (active)
same,Potency,[20],12 µM (active)
Cc1nnc(SCC(=O)NCc2ccccc2Cl)c2nn(-c3ccccc3)c(C)c12,Potency,[20],3.01 µM (active)
